The supplement of paper PMC10849652
Targets with a hit are over-represented here; the source holds about 7,900 in all. About 0.6% of all pairs of compound and target were hits. Values without a mark were called inactive.

Tests used:
Test in all cases: log2 fold change, soluble protein after heating vs DMSO (PISA); higher = thermal stabilisation; K562 cells, 10 uM, 30 min; active = over 0.2 and 3.5 SD of the protein, either way, in both replicates (recomputed)
[1] = compound: CC[C@@H]1C(=O)N(C)c2cnc(Nc3ccc(C(=O)NC4CCN(C)CC4)cc3OC)nc2N1C1CCCC1
Summary of the method: (§1)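 K562 cells at 2×10^6 cells/mL were exposed to 10 μM compound for 30 min, then aliquots were heated for 3 min across 48°C-58°C, pooled, and extracted in PBS containing 0.5% NP-40 at 4°C. The supernatant after 21,000xg for 90 min was taken as soluble protein and measured by TMTpro 16plex LC-MS/MS with channel sums equalised. Thermal stability is reported relative to control samples, with values from duplicates. Fold changes are given on a log2 scale.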

[2] = compound: CC[C@@H]1C(=O)N(C)c2cnc(Nc3ccc(C(=O)N[C@H]4CC[C@H](N5CCN(CC6CC6)CC5)CC4)cc3OC)nc2N1C(C)C [volasertib]
Summary of the method: as §1

[3] = compound: CC[C@H](C)[C@@H](C(=O)N[C@@H]([C@@H](C)O)C(=O)N[C@@H](CC(C)C)C(=O)[C@]1(CO1)C)NC(=O)[C@H]([C@@H](C)CC)N(C)C(=O)C [epoxomicin]
Summary of the method: as §1

[4] = compound: CCn1c(C(=O)N(C2CC2)C2CC2)cc2c3c(ncn3C)c(Nc3cc(C)n(C)n3)nc21
Summary of the method: as §1

[5] = compound: CCn1cc(-c2ccnc3[nH]c(-c4cccc(CN(C)C)c4)cc23)c(-c2ccc(NC(=O)N(C)C)cc2)n1
Summary of the method: as §1

[6] = compound: CN(C)CC(=O)Nc1ccc2[nH]c(=O)c3ccccc3c2c1
Summary of the method: as §1

[7] = compound: CN(CCOC1=CC=C(C=C1)C[C@H]2C(=O)NC(=O)S2)C3=CC=CC=N3 (racemic) [rosiglitazone]
Summary of the method: as §1

[8] = compound: CN1C2=C(C3=C1C(=O)N(N=C3)CC4=CC(=CC=C4)N)SC(=C2)S(=O)C
Summary of the method: as §1

[9] = compound: CN1CCC(CNc2ccc3ncc(-c4cccc(OC(F)(F)F)c4)n3n2)CC1
Summary of the method: as §1

[10] = compound: CN1CCN(CCOc2cc(OC3CCOCC3)c3c(Nc4c(Cl)ccc5c4OCO5)ncnc3c2)CC1 [saracatinib]
Summary of the method: as §1

[11] = compound: CN1CCN(c2nc(C3=C(c4c[nH]c5ccccc45)C(=O)NC3=O)c3ccccc3n2)CC1 [sotrastaurin]
Summary of the method: as §1

[12] = compound: CN1CC[C@H](c2c(O)cc(O)c3c(=O)cc(-c4ccccc4Cl)oc23)[C@H](O)C1 [alvocidib]
Summary of the method: as §1

[13] = compound: CN1CCc2c(c3ccccc3n2Cc2ccc(C(=O)NO)cc2)C1 [Tubastatin A]
Summary of the method: as §1

[14] = compound: CNC(=O)C1=CC=CC=C1NC2=NC(=NC=C2Cl)NC3=C(C=C(C=C3)N4CCOCC4)OC
Summary of the method: as §1

[15] = compound: CNC(=O)c1ccc(Nc2ncc(C(F)(F)F)c(NCc3nccnc3N(C)S(C)(=O)=O)n2)cc1 [defactinib]
Summary of the method: as §1

[16] = compound: CNCc1ccc(-c2[nH]c3cc(F)cc4c3c2CCNC4=O)cc1 [rucaparib]
Summary of the method: as §1

[17] = compound: CNc1nc(-c2ccc3c(N)n[nH]c3c2)cc(N2C[C@@H](C(=O)NC3CCCCC3)CC[C@H]2C)n1
Summary of the method: as §1

[18] = compound: COC(=O)N[C@@H](C)CNc1nccc(-c2cn(C(C)C)nc2-c2cc(Cl)cc(NS(C)(=O)=O)c2F)n1 [encorafenib]
Summary of the method: as §1

[19] = compound: COC(=O)[C@H](CCSC)NC(=O)C1=C(C=C(C=C1)NC[C@H](CS)N)C2=CC=CC=C2
Summary of the method: as §1

[20] = compound: CC[C@H](C)N1C=C(C2=C(C=C(C=C21)C3=CN=C(C=C3)N4CCNCC4)C(=O)NCC5=C(C=C(NC5=O)C)C)C
Summary of the method: as §1

Chain of UniProt Q96PV6 (Q96PV6 whole entry, looked up): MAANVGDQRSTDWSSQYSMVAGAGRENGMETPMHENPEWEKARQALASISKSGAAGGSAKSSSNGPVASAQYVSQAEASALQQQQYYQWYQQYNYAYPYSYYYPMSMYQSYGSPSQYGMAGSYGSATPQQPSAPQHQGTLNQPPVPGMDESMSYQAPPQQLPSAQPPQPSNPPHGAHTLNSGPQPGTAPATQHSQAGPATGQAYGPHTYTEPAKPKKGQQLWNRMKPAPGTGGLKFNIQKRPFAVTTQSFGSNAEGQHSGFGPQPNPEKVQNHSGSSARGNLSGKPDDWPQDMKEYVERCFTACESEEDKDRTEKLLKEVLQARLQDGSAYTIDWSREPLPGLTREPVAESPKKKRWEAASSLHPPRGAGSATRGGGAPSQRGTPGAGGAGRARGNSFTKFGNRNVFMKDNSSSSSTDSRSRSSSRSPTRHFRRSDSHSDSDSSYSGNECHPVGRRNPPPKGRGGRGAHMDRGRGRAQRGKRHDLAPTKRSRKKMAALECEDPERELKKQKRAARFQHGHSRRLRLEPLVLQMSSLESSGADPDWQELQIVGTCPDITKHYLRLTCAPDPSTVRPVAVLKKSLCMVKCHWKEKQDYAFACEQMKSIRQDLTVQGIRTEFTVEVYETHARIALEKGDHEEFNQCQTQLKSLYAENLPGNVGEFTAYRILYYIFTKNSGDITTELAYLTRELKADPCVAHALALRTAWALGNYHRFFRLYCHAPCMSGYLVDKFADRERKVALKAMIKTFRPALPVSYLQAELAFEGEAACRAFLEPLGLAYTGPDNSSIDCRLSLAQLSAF
Chain of UniProt O15066 (O15066 whole entry, looked up): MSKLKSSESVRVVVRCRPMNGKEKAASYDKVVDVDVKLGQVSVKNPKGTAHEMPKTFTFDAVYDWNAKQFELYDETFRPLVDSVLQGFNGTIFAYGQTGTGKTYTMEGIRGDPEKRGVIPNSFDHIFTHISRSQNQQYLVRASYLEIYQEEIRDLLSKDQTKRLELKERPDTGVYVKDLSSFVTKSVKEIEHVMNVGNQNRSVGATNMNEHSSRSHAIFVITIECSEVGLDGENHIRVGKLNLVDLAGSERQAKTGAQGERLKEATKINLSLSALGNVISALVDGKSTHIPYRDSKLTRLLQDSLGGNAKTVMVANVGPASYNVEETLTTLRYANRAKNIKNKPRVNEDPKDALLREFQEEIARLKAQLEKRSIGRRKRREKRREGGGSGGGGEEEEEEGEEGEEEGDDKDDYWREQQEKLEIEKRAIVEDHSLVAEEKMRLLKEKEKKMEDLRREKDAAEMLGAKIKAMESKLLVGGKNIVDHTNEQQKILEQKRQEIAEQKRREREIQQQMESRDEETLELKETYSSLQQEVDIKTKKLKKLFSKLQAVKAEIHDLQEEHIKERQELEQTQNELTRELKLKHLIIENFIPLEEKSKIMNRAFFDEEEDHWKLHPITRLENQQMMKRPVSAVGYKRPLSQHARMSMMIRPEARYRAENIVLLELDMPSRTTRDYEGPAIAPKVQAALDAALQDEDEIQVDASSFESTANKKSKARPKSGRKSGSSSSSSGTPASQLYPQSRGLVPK
Chain of UniProt P27816 (P27816 whole entry, looked up): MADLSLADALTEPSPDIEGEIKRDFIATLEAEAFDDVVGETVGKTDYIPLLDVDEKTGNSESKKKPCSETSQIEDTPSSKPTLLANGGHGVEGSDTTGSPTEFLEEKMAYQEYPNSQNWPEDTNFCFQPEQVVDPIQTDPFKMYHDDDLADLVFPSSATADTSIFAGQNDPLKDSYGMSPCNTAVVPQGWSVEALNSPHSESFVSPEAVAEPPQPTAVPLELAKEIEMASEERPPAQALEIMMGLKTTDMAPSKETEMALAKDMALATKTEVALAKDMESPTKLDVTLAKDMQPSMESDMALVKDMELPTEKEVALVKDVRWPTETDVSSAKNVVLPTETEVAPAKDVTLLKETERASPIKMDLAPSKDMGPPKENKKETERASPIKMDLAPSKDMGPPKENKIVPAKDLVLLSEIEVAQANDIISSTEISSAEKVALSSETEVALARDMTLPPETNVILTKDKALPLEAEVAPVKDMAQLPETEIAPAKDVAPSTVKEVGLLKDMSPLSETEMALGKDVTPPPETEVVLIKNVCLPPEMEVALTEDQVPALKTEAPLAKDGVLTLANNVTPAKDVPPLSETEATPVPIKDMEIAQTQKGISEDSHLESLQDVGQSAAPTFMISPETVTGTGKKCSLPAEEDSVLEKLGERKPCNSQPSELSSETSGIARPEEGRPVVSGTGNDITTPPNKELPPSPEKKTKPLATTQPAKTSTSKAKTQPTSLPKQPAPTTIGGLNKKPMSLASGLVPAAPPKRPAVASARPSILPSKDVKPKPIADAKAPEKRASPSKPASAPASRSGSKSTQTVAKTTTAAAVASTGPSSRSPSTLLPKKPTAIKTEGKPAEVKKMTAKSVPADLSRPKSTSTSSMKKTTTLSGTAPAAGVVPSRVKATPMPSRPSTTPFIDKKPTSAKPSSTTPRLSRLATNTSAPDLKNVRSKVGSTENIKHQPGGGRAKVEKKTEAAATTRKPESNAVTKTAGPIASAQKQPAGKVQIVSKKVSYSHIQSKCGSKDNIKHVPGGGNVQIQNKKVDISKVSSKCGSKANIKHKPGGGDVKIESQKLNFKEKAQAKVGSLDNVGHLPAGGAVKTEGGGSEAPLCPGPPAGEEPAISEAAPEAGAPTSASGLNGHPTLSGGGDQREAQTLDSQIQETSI
Chain of UniProt O95279 (O95279 whole entry, looked up): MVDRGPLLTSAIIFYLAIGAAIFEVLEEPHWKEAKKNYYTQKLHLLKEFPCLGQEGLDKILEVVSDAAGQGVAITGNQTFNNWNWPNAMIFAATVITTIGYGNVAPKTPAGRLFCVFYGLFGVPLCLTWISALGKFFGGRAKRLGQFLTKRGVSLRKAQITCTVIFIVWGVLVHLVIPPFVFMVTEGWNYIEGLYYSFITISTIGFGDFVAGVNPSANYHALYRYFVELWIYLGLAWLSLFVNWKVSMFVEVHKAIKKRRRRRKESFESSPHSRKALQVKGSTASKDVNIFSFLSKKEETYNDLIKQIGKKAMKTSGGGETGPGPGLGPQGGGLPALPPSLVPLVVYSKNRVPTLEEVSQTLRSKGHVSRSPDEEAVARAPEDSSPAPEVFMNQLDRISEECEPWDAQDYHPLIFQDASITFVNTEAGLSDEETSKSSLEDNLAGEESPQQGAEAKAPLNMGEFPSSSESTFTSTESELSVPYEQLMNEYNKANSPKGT
Chain of UniProt Q9Y2E5 (Q9Y2E5 whole entry, looked up): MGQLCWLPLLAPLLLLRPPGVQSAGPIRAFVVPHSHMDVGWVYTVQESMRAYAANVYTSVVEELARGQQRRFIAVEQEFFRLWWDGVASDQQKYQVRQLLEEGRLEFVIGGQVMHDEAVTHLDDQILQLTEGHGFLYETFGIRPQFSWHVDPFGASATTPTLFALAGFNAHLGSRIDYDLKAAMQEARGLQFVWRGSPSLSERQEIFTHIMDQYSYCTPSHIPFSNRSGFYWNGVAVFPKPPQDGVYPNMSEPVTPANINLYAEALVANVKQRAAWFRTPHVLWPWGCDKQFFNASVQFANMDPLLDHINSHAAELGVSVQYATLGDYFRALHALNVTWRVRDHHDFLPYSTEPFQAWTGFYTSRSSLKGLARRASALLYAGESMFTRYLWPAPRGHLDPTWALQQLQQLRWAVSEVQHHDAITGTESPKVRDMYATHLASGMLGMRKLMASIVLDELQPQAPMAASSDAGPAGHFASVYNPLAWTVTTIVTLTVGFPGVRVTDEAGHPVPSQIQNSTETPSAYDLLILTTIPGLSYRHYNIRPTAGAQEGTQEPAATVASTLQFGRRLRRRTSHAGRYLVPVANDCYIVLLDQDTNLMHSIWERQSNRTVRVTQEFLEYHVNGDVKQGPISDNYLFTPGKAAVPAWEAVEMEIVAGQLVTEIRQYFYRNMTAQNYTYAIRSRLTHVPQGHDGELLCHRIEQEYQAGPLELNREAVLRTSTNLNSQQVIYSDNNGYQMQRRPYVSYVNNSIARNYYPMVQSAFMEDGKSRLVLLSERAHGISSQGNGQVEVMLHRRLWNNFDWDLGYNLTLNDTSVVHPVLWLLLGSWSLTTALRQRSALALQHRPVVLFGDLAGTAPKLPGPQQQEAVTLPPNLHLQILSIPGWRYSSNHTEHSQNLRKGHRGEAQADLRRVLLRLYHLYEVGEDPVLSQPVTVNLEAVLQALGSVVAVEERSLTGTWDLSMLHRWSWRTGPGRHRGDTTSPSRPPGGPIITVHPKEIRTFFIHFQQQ
Chain of UniProt Q96G25 (Q96G25 whole entry, looked up): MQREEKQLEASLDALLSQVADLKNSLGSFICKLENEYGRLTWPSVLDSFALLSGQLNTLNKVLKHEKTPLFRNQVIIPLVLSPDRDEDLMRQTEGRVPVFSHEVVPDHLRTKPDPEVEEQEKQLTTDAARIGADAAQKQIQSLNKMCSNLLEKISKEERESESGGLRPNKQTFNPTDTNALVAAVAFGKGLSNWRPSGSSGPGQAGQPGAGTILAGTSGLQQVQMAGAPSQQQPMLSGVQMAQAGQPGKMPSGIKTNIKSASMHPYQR
Chain of UniProt P51884 (P51884 whole entry, looked up): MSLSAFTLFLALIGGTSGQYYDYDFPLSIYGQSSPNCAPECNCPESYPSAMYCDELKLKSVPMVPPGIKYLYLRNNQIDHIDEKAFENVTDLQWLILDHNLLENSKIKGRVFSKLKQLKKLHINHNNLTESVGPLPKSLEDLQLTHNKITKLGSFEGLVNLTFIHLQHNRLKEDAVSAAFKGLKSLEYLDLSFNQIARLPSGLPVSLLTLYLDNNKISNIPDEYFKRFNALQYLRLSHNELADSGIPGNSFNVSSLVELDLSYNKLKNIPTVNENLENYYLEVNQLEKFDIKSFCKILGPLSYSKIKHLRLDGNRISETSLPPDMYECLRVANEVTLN
Chain of UniProt Q96LU5 (Q96LU5 whole entry, looked up): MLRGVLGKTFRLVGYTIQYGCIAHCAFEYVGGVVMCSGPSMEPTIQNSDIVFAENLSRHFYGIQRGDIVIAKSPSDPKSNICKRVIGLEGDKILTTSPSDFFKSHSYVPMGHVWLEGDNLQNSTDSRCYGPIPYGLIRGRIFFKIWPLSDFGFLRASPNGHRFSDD

Target | log2 fold change [1] | log2 fold change [2] | log2 fold change [3] | log2 fold change [4] | log2 fold change [5] | log2 fold change [6] | log2 fold change [7] | log2 fold change [8] | log2 fold change [9] | log2 fold change [10] | log2 fold change [11] | log2 fold change [12] | log2 fold change [13] | log2 fold change [14] | log2 fold change [15] | log2 fold change [16] | log2 fold change [17] | log2 fold change [18] | log2 fold change [19] | log2 fold change [20]
KIF3B (UniProt O15066) | 0.156 | -0.009 | -0.134 | -0.204 | 0.159 | -0.078 | 0.106 | -0.052 | 0.378 (active) | -0.068 | 0.005 | -0.011 | 0.002 | 0.069 | 0.028 | -0.189 | -0.063 | 0.034 | -0.043 | –
MAGEA8 (UniProt P43361) | -0.096 | -0.386 | – | -0.063 | 0.252 | -0.003 | 0.036 | 0.038 | -0.07 | -0.006 | – | -0.022 | 0.101 | 0.123 | -0.267 | -0.012 | -0.092 | 0.038 | -0.038 | -0.075
KCNK5 (UniProt O95279) | -0.042 | -0.174 | 0.046 | 0.004 | 0.047 | – | 0.179 | 0.223 | -0.073 | -0.444 | -0.047 | -0.239 | – | -0.05 | – | 0.05 | -1.08 (active) | 0.017 | – | –
METAP1D (UniProt Q6UB28) | 0.031 | -0.082 | 0.074 | -0.039 | – | -0.065 | 0.013 | 0.052 | – | 0.088 | -0.042 | -0.086 | -0.181 | 0.036 | 0.013 | -0.074 | 0.04 | 0.006 | 0.006 | 0.051
LRBA, A0A494BZW2 | -0.04 | -0.025 | -0.03 | -0.193 | -0.039 | – | 0.011 | 0.043 | -0.115 | -0.005 | 0.065 | 0.015 | -0.42 | -0.368 | – | -0.055 | -0.008 | 0.041 | – | 0.007
KMT2C isoform 3 (UniProt Q8NEZ4) | -0.908 (active) | – | -0.004 | 0.009 | 0.031 | 0 | 0.009 | 0.026 | -0.337 (active) | -0.026 | -0.02 | -0.084 | -0.029 | 0.009 | -0.043 | -0.043 | -0.046 | -0.012 | 0.035 | -0.02
MBLAC1 (UniProt A4D2B0) | 0.112 | 0.148 | – | 0.063 | -0.01 | 0.105 | -0.024 | -0.021 | 0.063 | 0.164 | – | 0.002 | – | 0.049 | 0.003 | 0.023 | -0.005 | 0.035 | -0.02 | –
MAP4K4 isoform 6 (UniProt O95819) | -0.241 | – | – | – | – | -0.083 | – | 0.261 | – | -0.108 | – | – | -0.016 | – | -0.012 | 0.067 | -0.186 | 0.049 | -0.036 | 0.109
MAP4 isoform 5 (UniProt P27816) | -0.001 | -0.046 | 0.134 | -0.03 | – | – | 0.008 | – | – | – | -0.16 | – | – | 0.13 | – | 0.046 | – | 0.094 | – | -0.258
LUM (UniProt P51884) | 0.076 | 0.225 | -0.145 | 0.2 | – | -0.167 | – | 0.054 | – | 0.081 | 0.29 | 0.047 | -0.145 | 0.085 | -0.071 | -0.167 | 0.014 | -0.011 | 0.283 | -0.269
MAP4K2 (UniProt Q12851) | -0.044 | -0.093 | – | – | – | – | 0.066 | – | – | – | -0.184 | -0.076 | 0.076 | – | – | -0.003 | – | 0.066 | – | 0.298
MED12 isoform 2 (UniProt Q93074) | -0.055 | -0.211 | -0.17 | 0.083 | 0.086 | – | 0.074 | 0.154 | -0.071 | 0.072 | -0.09 | – | 0.32 | 0.303 | – | 0.137 | 0.102 | 0.145 | – | 0.091
MAN2B2 (UniProt Q9Y2E5) | -0.445 (active) | -0.704 (active) | -0.002 | 0 | – | -0.019 | -0.052 | 0.013 | – | -0.015 | -0.018 | – | 0.105 | 0.035 | -0.009 | -0.158 | 0.007 | 0.044 | -0.04 | -0.005
LPGAT1 (UniProt Q92604) | -0.206 | -0.401 (active) | 0.015 | -0.128 | – | 0.051 | 0.012 | -0.029 | – | 0.111 | -0.001 | -0.011 | 0.019 | 0.073 | -0.184 | 0.036 | -0.187 | 0.026 | 0.015 | 0.063
IMMP1L (UniProt Q96LU5) | -0.012 | -0.055 | -0.015 | -0.031 | – | 0.017 | -0.003 | -0.097 | – | -0.041 | -0.005 | 0.039 | -0.024 | -0.01 | 0.011 | -0.039 | -0.102 | -0.037 | -0.027 | -0.02
MED8 isoform 2 (UniProt Q96G25) | 0.027 | 0.1 | -0.051 | 0.009 | – | -0.075 | 0.007 | 0.052 | – | 0.003 | 0.044 | 0.007 | – | 0.039 | -0.031 | 0.04 | -0.131 | -0.024 | 0.141 | 0.046
IL27RA (UniProt Q6UWB1) | -0.12 | -0.298 | -0.178 | -0.066 | – | -0.098 | -0.093 | -0.219 | – | 0.062 | 0.014 | -0.025 | 0.063 | 0.056 | -0.097 | -0.03 | 0.065 | -0.023 | 0 | -0.049
LENG8 (UniProt Q96PV6) | -0.029 | – | 0.101 | 0.005 | 0.073 | 0.065 | 0.017 | -0.225 | -0.238 | -0.112 | -0.043 | -0.074 | -0.021 | -0.125 | -0.316 | 0.044 | 0.133 | 0.129 | -0.133 | -0.009
